Laboratory results from the supplement of paper PMC10849652.
About 7,900 targets were measured; listed, in parts, are those with a hit and a random draw of the rest. About 0.6% of all pairs of compound and target were hits.

What was measured:
Test in all cases: log2 fold change, soluble protein after heating vs DMSO (PISA); higher = thermal stabilisation; K562 cells, 10 uM, 30 min; active = over 0.2 and 3.5 SD of the protein, either way, in both replicates (recomputed)
[1] = compound: CC1=C(C=C(C=C1)NC(=O)C2=CC(=CC=C2)C(C)(C)C#N)NC3=CC4=C(C=C3)N=CN(C4=O)C
Summary of the method: (§1)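 K562 cells (2×10^6 cells/mL) were treated with 10 μM compound for 30 min, and aliquots were heated for 3 min over 48°C-58°C. Pooled aliquots were extracted in PBS with 0.5% NP-40 at 4°C, and the supernatant after 21,000xg for 90 min was measured by TMTpro 16plex LC-MS/MS with channel sums equalised. Reported thermal stability, relative to control samples and from duplicates, is a log2 fold change.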

[2] = compound: CC1=C(C=C(C=C1)NC(=O)C2=CC(=CC=C2)N(C)C)NC(=O)C3=CC=C(C=C3)O
Summary of the method: as §1

[3] = compound: CC1=CC=C(C=C1)SC2=C3C=C(SC3=CN=C2)C(=O)N
Summary of the method: as §1

[4] = compound: CC1=NC(=CC=C1)C2=C(N=C(N2)C(C)(C)C)C3=CC4=NC=CN=C4C=C3
Summary of the method: as §1

[5] = compound: CCCCN(Cc1ccc(C(=O)NO)cc1)C(=O)Nc1ccccc1 [Nexturastat A]
Summary of the method: as §1

[6] = compound: CCCS(=O)(=O)Nc1ccc(F)c(C(=O)c2c[nH]c3ncc(-c4ccc(Cl)cc4)cc23)c1F [vemurafenib]
Summary of the method: as §1

[7] = compound: CCCS(=O)(=O)Nc1ccc(F)c(C(=O)c2c[nH]c3ncc(Cl)cc23)c1F
Summary of the method: as §1

[8] = compound: CCCc1cc(C)[nH]c(=O)c1CNC(=O)c1cc(-c2ccnc(N3CCN(C)CC3)c2)cc2c1cnn2C(C)C
Summary of the method: as §1

[9] = compound: CCN(CC)Cc1ccc2cc(COC(=O)Nc3ccc(C(=O)NO)cc3)ccc2c1 [givinostat]
Summary of the method: as §1

[10] = compound: CCN(CCCOc1ccc2c(Nc3cc(CC(=O)Nc4cccc(F)c4)[nH]n3)ncnc2c1)CCOP(=O)(O)O [barasertib]
Summary of the method: as §1

Measured: log2 fold change

STAT3 (UniProt P40763)
inactive: [1] 0.012 | [2] 0.001 | [3] -0.009 | [4] -0.008 | [5] 0.005 | [6] 0.101 | [7] 0.102 | [8] 0.017 | [9] 0.089 | [10] 0.064

SREK1 isoform 2 (UniProt Q8WXA9)
inactive: [1] -0.335 | [2] -0.083 | [3] 0 | [4] 0.045 | [5] 0.108 | [6] 0.019 | [7] 0.096 | [8] -0.069 | [9] 0.062 | [10] -0.057

SLC27A1 (UniProt Q6PCB7)
Sequence of UniProt Q6PCB7 (Q6PCB7 whole entry, looked up): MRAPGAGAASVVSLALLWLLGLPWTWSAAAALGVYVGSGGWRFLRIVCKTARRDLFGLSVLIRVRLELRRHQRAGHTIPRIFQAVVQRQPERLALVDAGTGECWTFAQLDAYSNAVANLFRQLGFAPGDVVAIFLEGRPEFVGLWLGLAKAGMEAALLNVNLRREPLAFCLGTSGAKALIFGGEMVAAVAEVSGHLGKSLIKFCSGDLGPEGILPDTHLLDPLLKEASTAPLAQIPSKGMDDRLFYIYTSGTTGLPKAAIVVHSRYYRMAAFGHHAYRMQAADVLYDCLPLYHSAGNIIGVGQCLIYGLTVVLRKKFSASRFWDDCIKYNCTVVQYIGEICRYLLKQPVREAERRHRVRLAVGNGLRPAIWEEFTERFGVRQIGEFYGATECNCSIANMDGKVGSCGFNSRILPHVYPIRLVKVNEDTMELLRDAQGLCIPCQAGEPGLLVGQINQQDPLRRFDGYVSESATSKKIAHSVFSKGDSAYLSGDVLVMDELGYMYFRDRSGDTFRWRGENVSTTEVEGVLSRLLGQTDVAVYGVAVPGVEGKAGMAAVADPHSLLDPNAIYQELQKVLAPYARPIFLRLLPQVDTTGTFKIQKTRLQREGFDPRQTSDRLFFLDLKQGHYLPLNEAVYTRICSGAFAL
inactive: [1] -0.186 | [2] 0.036 | [3] -0.046 | [4] 0.12 | [5] -0.061 | [6] -0.109 | [7] -0.008 | [8] -0.01 | [9] 0.049 | [10] 0.043

TBRG4 (UniProt Q969Z0)
inactive: [1] 0.08 | [2] -0.006 | [3] 0.073 | [4] 0.151 | [5] -0.072 | [6] 0.05 | [7] 0.185 | [8] -0.059 | [9] 0.099 | [10] 0.125

STEAP3 isoform 2 (UniProt Q658P3)
inactive: [1] -0.009 | [2] 0.015 | [3] 0.008 | [4] -0.003 | [5] -0.05 | [6] -0.027 | [7] 0.007 | [8] -0.025 | [9] 0.005 | [10] -0.004

STAM2 (UniProt O75886)
inactive: [1] -0.08 | [2] -0.032 | [3] 0.034 | [4] 0.069 | [5] -0.012 | [6] 0.009 | [7] 0.074 | [8] -0.038 | [9] 0.021 | [10] 0.028

SNW1 (UniProt Q13573)
inactive: [1] -0.035 | [2] 0.041 | [3] -0.017 | [4] 0 | [5] 0.074 | [6] -0.04 | [7] -0.017 | [8] -0.045 | [9] -0.041 | [10] -0.02

THYN1 (UniProt Q9P016)
Sequence of UniProt Q9P016 (Q9P016 whole entry, looked up): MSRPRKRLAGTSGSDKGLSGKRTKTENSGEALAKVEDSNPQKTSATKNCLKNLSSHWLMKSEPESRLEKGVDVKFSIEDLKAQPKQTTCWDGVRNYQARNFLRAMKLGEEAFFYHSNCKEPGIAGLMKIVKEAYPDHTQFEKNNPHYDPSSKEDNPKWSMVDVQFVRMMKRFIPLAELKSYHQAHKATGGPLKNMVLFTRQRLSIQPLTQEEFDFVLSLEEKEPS
inactive: [1] 0.008 | [2] 0.013 | [3] 0.003 | [4] 0.056 | [5] -0.022 | [6] -0.004 | [7] -0.004 | [8] 0.003 | [9] -0.135 | [10] 0.008

SLC29A3 (UniProt Q9BZD2)
Sequence of UniProt Q9BZD2 (Q9BZD2 whole entry, looked up): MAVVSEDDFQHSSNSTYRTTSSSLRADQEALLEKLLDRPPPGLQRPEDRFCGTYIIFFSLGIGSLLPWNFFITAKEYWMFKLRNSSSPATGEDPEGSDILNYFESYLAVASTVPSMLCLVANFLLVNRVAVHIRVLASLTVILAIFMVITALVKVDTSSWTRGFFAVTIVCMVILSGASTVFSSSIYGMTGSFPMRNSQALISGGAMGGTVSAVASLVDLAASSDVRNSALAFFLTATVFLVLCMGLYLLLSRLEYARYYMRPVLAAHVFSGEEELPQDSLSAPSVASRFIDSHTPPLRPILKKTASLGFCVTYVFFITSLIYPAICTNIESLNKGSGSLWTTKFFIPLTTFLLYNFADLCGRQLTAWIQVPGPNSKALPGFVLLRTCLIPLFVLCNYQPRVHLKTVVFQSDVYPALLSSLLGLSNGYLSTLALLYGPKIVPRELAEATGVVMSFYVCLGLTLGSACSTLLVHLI
inactive: [1] 0.005 | [2] -0.023 | [3] 0.089 | [4] 0 | [5] 0.124 | [6] -0.097 | [7] -0.128 | [8] 0.017 | [9] 0.005 | [10] -0.016

SUOX (UniProt P51687)
inactive: [1] -0.012 | [2] -0.002 | [3] -0.007 | [5] -0.021 | [6] -0.046 | [7] -0.051 | [8] 0.023 | [9] -0.033 | [10] 0.007
active: [4] -0.334

SPG21 (UniProt Q9NZD8)
inactive: [1] -0.108 | [2] -0.157 | [3] -0.003 | [4] 0.057 | [5] 0.016 | [6] 0.044 | [7] -0.044 | [8] 0.057 | [9] -0.014 | [10] 0.026

TFB2M (UniProt Q9H5Q4)
inactive: [1] -0.017 | [2] 0 | [3] 0.008 | [4] 0.086 | [5] -0.077 | [6] 0.035 | [7] 0.073 | [8] -0.058 | [9] 0.017 | [10] 0.048

SP100 isoform 4 (UniProt P23497)
inactive: [1] 0.02 | [2] -0.004 | [3] 0.072 | [4] -0.008 | [5] -0.119 | [6] -0.019 | [7] 0.159 | [8] 0 | [9] -0.005 | [10] 0.003

TIMM29 (UniProt Q9BSF4)
Sequence of UniProt Q9BSF4 (Q9BSF4 whole entry, looked up): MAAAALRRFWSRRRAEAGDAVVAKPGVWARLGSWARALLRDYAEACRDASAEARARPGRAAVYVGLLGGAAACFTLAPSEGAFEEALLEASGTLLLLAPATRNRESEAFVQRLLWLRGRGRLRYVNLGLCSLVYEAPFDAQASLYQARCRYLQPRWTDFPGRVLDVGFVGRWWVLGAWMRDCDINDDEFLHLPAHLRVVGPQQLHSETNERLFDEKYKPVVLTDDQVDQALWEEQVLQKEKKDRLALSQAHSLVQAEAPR
inactive: [1] -0.007 | [2] -0.015 | [3] -0.023 | [4] -0.102 | [5] -0.037 | [6] -0.031 | [7] 0.033 | [8] 0 | [9] 0.014 | [10] 0.004

SPG11 (UniProt Q96JI7)
inactive: [1] -0.384 | [2] 0.068 | [3] -0.063 | [4] -0.182 | [5] 0.359 | [6] -0.415 | [7] -0.008 | [8] -1.21 | [9] 0.023 | [10] 0.029

TAOK3 (UniProt Q9H2K8)
Sequence of UniProt Q9H2K8 (Q9H2K8 whole entry, looked up): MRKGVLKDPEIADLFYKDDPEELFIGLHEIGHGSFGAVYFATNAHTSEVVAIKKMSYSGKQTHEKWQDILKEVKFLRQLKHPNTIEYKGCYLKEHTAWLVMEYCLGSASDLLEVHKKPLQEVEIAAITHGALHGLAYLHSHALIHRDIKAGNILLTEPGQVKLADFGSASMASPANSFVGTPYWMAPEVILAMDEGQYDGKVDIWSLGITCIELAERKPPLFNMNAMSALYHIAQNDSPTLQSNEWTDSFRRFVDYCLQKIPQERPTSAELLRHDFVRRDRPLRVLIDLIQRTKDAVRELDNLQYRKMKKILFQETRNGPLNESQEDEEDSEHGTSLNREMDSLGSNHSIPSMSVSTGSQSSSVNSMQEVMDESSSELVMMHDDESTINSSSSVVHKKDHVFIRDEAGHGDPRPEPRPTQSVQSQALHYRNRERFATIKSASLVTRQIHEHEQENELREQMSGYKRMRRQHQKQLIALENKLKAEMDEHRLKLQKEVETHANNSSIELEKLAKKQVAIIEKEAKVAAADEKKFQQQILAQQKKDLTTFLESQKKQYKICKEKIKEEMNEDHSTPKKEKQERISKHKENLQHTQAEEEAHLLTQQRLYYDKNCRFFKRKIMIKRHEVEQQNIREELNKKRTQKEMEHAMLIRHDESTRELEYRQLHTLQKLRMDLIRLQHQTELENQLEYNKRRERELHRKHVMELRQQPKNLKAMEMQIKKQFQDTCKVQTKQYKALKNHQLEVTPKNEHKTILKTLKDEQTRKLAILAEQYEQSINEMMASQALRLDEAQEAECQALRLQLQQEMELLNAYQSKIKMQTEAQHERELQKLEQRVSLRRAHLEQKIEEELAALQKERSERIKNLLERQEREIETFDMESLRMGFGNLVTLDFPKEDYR
inactive: [1] 0.028 | [2] -0.031 | [3] 0.078 | [4] 0.059 | [5] -0.054 | [6] 0.092 | [7] 0.115 | [8] 0 | [9] -0.019 | [10] 0.027

SRP72 (UniProt O76094)
Sequence of UniProt O76094 (O76094 whole entry, looked up): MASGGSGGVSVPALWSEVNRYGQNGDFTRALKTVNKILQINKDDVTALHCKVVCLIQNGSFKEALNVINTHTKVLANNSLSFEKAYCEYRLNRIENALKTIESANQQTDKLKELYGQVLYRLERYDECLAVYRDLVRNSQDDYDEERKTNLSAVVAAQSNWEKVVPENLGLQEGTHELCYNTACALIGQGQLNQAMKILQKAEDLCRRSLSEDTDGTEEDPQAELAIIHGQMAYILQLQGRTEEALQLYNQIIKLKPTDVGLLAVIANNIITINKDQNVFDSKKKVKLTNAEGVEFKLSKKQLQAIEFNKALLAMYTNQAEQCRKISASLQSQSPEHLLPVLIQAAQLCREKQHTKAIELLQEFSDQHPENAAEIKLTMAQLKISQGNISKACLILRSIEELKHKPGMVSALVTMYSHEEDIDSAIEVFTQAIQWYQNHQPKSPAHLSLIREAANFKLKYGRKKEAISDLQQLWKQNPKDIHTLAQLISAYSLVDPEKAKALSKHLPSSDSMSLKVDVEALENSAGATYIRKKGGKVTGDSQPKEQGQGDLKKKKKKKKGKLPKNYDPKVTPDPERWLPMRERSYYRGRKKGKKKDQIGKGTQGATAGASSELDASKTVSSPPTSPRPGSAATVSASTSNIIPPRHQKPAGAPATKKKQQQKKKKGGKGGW
inactive: [1] 0.024 | [2] -0.01 | [3] 0.034 | [4] -0.009 | [5] 0.171 | [6] 0.037 | [7] 0.09 | [8] 0.046 | [9] 0.143 | [10] 0.078

TFAM (UniProt Q00059)
Sequence of UniProt Q00059 (Q00059 whole entry, looked up): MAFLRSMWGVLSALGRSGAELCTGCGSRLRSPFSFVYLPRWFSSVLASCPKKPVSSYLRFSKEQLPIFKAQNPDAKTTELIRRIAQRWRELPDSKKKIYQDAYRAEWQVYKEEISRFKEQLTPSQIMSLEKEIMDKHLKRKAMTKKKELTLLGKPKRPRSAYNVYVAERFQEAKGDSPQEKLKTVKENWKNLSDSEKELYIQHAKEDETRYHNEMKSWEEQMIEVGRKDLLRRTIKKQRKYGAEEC
inactive: [1] 0.039 | [2] -0.004 | [3] -0.036 | [4] -0.036 | [5] 0.079 | [6] -0.05 | [7] -0.043 | [8] -0.033 | [9] -0.055 | [10] -0.023

TIMM21 (UniProt Q9BVV7)
inactive: [1] 0.014 | [2] 0.008 | [3] 0.035 | [4] 0.058 | [5] -0.121 | [6] 0.032 | [7] 0.067 | [8] -0.005 | [9] 0.005 | [10] 0.034

STAT6 (UniProt P42226)
inactive: [1] -0.092 | [2] -0.111 | [3] 0.053 | [4] 0.015 | [5] 0.044 | [6] 0.058 | [7] 0.082 | [8] -0.012 | [9] 0.078 | [10] 0.001

SPINDOC (UniProt Q9BUA3)
Sequence of UniProt Q9BUA3 (Q9BUA3 whole entry, looked up): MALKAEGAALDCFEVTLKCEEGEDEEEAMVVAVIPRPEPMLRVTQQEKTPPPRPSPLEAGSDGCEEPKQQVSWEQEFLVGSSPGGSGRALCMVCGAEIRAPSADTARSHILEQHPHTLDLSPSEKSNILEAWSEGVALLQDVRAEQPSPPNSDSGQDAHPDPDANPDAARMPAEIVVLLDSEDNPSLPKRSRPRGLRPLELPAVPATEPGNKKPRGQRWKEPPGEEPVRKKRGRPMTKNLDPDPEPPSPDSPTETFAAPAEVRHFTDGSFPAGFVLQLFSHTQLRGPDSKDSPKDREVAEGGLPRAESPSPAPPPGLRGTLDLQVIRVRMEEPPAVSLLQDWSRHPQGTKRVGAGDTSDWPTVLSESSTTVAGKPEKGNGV
inactive: [1] 0.157 | [2] 0.037 | [3] -0.074 | [4] -0.139 | [5] -0.014 | [6] 0.113 | [7] 0.11 | [8] -0.013 | [9] -0.127 | [10] 0.129

SMARCAD1 isoform 2 (UniProt Q9H4L7)
Sequence of UniProt Q9H4L7 (Q9H4L7 whole entry, looked up): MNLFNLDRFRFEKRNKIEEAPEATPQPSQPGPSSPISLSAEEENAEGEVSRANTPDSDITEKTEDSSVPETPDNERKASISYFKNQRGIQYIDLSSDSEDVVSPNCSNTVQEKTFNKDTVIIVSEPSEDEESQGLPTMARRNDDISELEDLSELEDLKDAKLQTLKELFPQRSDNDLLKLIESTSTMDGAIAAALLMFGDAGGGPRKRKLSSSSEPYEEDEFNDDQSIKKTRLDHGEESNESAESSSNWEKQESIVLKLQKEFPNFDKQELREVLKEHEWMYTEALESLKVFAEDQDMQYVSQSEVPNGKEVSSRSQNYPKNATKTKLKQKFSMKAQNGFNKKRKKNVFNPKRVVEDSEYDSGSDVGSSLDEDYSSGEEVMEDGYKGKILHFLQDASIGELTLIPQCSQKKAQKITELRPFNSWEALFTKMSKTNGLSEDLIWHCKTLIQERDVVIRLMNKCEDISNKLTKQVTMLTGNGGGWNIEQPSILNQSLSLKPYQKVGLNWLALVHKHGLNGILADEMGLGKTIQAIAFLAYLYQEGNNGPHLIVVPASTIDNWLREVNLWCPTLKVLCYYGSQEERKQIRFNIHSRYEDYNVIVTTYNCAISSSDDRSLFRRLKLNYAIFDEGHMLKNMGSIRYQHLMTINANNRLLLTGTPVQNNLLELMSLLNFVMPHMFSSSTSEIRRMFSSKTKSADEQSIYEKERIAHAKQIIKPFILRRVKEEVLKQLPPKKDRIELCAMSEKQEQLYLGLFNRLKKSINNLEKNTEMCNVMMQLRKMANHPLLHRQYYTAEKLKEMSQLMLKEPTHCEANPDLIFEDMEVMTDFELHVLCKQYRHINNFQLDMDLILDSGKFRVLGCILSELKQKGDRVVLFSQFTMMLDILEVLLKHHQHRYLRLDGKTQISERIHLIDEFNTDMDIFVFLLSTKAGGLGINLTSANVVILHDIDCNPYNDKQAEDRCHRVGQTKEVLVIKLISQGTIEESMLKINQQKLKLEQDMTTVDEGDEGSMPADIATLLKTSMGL
inactive: [1] 0.028 | [2] -0.072 | [3] -0.026 | [4] 0.064 | [5] -0.028 | [6] 0.192 | [7] 0.101 | [8] 0.035 | [9] 0.127 | [10] 0.089

SMARCE1 (UniProt Q969G3)
inactive: [1] -0.025 | [2] -0.058 | [3] -0.003 | [4] 0.074 | [5] 0.121 | [6] -0.123 | [7] 0.085 | [8] -0.522 | [9] 0.028 | [10] 0.042

TCOF1 isoform 4 (UniProt Q13428)
inactive: [1] -0.03 | [2] 0.015 | [3] -0.028 | [4] -0.019 | [5] -0.001 | [6] -0.029 | [7] -0.012 | [8] -0.004 | [9] 0.056 | [10] 0.006

SUGP1 (UniProt Q8IWZ8)
inactive: [1] -0.006 | [2] -0.021 | [3] 0.033 | [4] 0.065 | [5] 0.056 | [6] 0.121 | [7] 0.096 | [8] -0.001 | [9] 0.095 | [10] 0.068

SNX3 (UniProt O60493)
Sequence of UniProt O60493 (O60493 whole entry, looked up): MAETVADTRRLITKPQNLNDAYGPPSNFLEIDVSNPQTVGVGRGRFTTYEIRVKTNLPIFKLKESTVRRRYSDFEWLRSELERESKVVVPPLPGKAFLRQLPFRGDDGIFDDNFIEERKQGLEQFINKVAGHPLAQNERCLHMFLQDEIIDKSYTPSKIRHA
inactive: [1] -0.013 | [2] -0.064 | [3] 0.073 | [4] -0.004 | [5] 0.037 | [6] 0.046 | [7] 0.122 | [8] 0.02 | [9] 0.09 | [10] 0.045

SNX11 (UniProt Q9Y5W9)
inactive: [1] -0.008 | [2] 0.012 | [3] -0.003 | [4] 0.043 | [5] 0.014 | [6] 0.043 | [7] 0.025 | [8] 0.022 | [9] -0.006 | [10] 0.019
